Measured values: PubChem BioAssay AID651819 (National Center for Advancing Translational Sciences (NCATS), 2012)
Values joined by “and” are separate entries in the source; they are usually repeats but may differ in a detail not shown here. Equal entries are not always repeated. Among all 360,000 compounds or so, about 1,100 (0.31%) were called active. For the sample, actives were picked, then their nearest neighbours and some compounds at random. Unmarked numbers belong to inactive results. Cut-off read from the data, not from the text of the source: active = activity change below about -30%; inactive = the rest.

tested on: cytosolic chaperonin (CCT/TRiC complex); test: High-Throughput Screening for Modulators of Cytosolic Chaperonin Activity; settings: purified chaperonin ATPase assay, HTRF ADP detection, 30 min; stronger effect = lower value
From the text: The eukaryotic chaperonin named TRiC (for TCP-1 ring complex), also called CCT (for chaperonin containing TCP1), is an essential and conserved chaperone required for the folding and activation of 10-15% of the proteins encoded by the human genome. […] Despite its central role in cellular folding, little is known about TRiC mechanism and mode of substrate binding. Currently, no specific TRiC inhibitors are available. Given the early promise of other chaperone-directed inhibitors as cancer therapeutics (e.g. HSP90 inhibitors), inhibitors of TRiC activity may also selectively target transformed cells and have potential use as therapeutics for cancer.
To this end, a miniaturized assay was developed to screen against the Molecular Libraries Small Molecule Repository (MLSMR).
NIH Chemical Genomics Center [NCGC]
NIH Molecular Libraries Probe Centers Network [MLPCN]
Assay Submitter (PI): Judith Frydman, Stanford University
1.5 uL/well TRiC enzyme suspended in buffer (30 mM TRIS pH7.4, 100 mM KCl, 5 mM MgCl2, 1 mM DTT) was added with BioRAPTR FRD dispenser at 40 nM or 20 nM (based on the enzymatic activity of used batches) final concentration to a white solid bottom medium binding 1536-well plate (Greiner Bio-One, Monroe, NC), and quickly spanned down. 23 nl/well of compound solutions in DMSO were added with a pintool transfer (Kalypsis, San Diego, CA) at a single 76 uM final concentration. Next, 1.5 µl/well ATP was dispensed with BioraptR at 10 uM final concentration after which the plates were incubated at 37 deg C for 30 min. HTRF(R) Transcreener(R) ADP (Cisbio US, Bedford, MA) detection reagents were prepared accordingly to the protocol and dispensed into the plate (1.5 uL/well each), incubated for 30 min at ambient temperature. Then, the plates were read using Envision reader with excitation at 330nm and emission at 615nm (Eu(3)-Cryptate donor signal) and 665nm (d2 acceptor signal). The ratio of […] was calculated for each well.
% is set by controls: 0 for no effect and ±100 for the full control effect.

Row | SMILES | activity change
1 | O=C(CSC1=NS(=O)(=O)c2cc(F)ccc2N1)Nc1ccccc1F | 0.641%
2 | Cc1cccc(-n2c(SCC(=O)Nc3cccc(S(=O)(=O)NC4=NCCCCC4)c3)nc3ccccc3c2=O)c1C | -6.85%
3 | COc1ccc(NC(=O)CS(=O)(=O)c2ccccc2)cc1 | -61% (active)
4 | COc1ccccc1N1CCN(C(=O)CSc2ncnc3c2cnn3-c2ccc(C)c(C)c2)CC1 | -0.613%
5 | COc1cc2nc(CN(C)Cc3ccc(F)cc3)[nH]c(=O)c2cc1OC | -1.05%
6 | Cc1nn(-c2ccccc2)c2sc(C(=O)N(Cc3ccco3)C(C)C(=O)NC(C)(C)C)cc12 (centres undefined) | 1%
7 | CN(c1ccccc1)S(=O)(=O)c1ccc(C(=O)NCc2cccnc2)cc1 | 0.104%
8 | COC(=O)c1ccc(Nc2ncnc3sccc23)cc1 | -2.64%
9 | COc1ccc(N2C(=O)CCC(C(=O)N(C)C3CCCCC3)C2c2ccc(OC)c(OC)c2)cc1 (centres undefined) | -0.957%
10 | CNC[C@H](CC1CCCCC1)NC[C@H](NCCC1CCCC1)[C@H](C)O | -0.857%
11 | CC(C)N1C(=O)C2C(C(=O)NC3CCCCC3)C3C=CC2(O3)C1C(=O)NC1CCCC1 (centres undefined) | -2.56%
12 | CSc1nc2ccccc2cc1/C=C(\C#N)c1ccc(Cl)cc1Cl | 2.8%
13 | S=c1nccc(-c2cc(Cl)sc2Cl)[nH]1 | -49.1% (active)
14 | COc1cc(Cl)c(C)cc1NC(=O)CSc1nnc(-c2ccco2)n1CC(C)C | -2.06%
15 | COc1cccc(C(NC(C)=O)c2nc(-c3cnc4ccccc4c3)cs2)c1 (centres undefined) | 0.873%
16 | Nc1nonc1-n1nnc(C(=O)N/N=C/c2cc(Br)ccc2O)c1CSC1=NCCS1 | 1.21%
17 | Cc1cc(C)n2nc(C(=O)Nc3cccc(S(=O)(=O)N4CCOCC4)c3)nc2n1 | -34.4% (active)
18 | COc1ccc(CCNS(=O)(=O)c2ccc(C(=O)NCc3ccco3)cc2)cc1OC | -2.3%
19 | O=C(Nc1ccc(Cl)cc1)/C(=C1\CCCN1)[N+](=O)[O-] | 0.411%
20 | O=C(NCCCN1CCCCCC1)C1CC(=O)N(C2CCCC2)C1 (centres undefined) | -44.9% (active)
21 | CC1(C)CC[C@]2(C(=O)O)CC[C@]3(C)C(=CCC4[C@@]5(C)CC[C@H](O)C(C)(C)C5[C@H](O)C[C@]43C)[C@@H]2C1 (some centres undefined) | 0.294%
22 | CSCCC(NC(=O)C1CCC(C)CC1)C(=O)NCc1ccco1 (centres undefined) | -5.62%
23 | CC(=O)c1cc2c(cc1NC(=O)Cn1nc(-c3ccc(F)cc3)ccc1=O)OCO2 | -31.8% (active)

Row | SMILES | activity change
24 | COC(=O)c1ccc(COc2cc([N+](=O)[O-])cc3cccnc23)cc1 | -0.442%
25 | CC(=O)c1cc2c(cc1NC(=O)CN1CCCCCC1)OCO2 | -1.13%
26 | CC(C)N(C(=O)Cn1c(SCC(=O)N2CCN(c3ccccc3)CC2)nc2ccccc21)C(C)C | -3.64%
27 | CCc1c(C)nc(SCC(=O)NC2CCCC2)[nH]c1=O | -41.7% (active)
28 | O=C(OCCN1CCOCC1)C1(c2ccccc2)CCCCC1 | 0.343%
29 | CCc1cc(CNC(=O)CC2C(=O)NCCN2CC2CCCCC2)on1 (centres undefined) | -0.174%
30 | O=C(Nc1cc(-c2nc3ncccc3o2)ccc1Cl)c1ccco1 | -2.43%
31 | Cc1ccc(-c2cc(C(F)(F)F)n3ncc(C(=O)N4CCCCC4c4cccnc4)c3n2)cc1 (centres undefined) | -3.01%
32 | CSCCC1NC2(C(=O)Nc3ccc(Cl)cc32)[C@@H]2C(=O)N(C3CCCC3)C(=O)[C@H]12 (some centres undefined) | 1.03%
33 | CCCc1nc2c(C)cc(-c3nc4ccccc4n3C)cc2n1Cc1ccc(-c2ccccc2C(=O)O)cc1 | -0.702%
34 | O=C(Nc1ccccc1-c1nnn(CC(=O)N2CCN(c3ccccc3)CC2)n1)c1cccs1 | -3.64%
35 | Cc1nc(SCC(=O)NC2CCCC2)[nH]c(=O)c1C | -0.123%
36 | Cc1ccc2nc(SCC(=O)NC3CCCC3)[nH]c2c1 | -1.34%
37 | CCOC(=O)CSc1ncc(-c2cccc(Cl)c2)cn1 | -0.564%
38 | CC1=C(C(=O)NC2CC(C)(C)Cc3c2cnn3-c2ccc(C)cc2)OCCO1 (centres undefined) | -89.1% (active)
39 | COc1ccc(N)c(C)c1 | -0.166%
40 | COc1ccc(CCNS(=O)(=O)c2ccc(F)cc2)cc1OC | -67.3% (active)
41 | Cc1ccc(S(=O)(=O)NCC(=O)Nc2ccc3c(c2)OCCO3)cc1 | -2.11%
42 | CCN(CC)CCN1C(=O)C2C(C(=O)Nc3ccc(Br)cc3)C3C=CC2(O3)C1C(=O)NC1CCCCC1 (centres undefined) | -40.8% (active)
43 | O=C(O)c1ccccc1-c1ccccc1C(=O)NCc1cccnc1 | -1.06%
44 | O=C(Nc1ccncc1)c1cc(-c2ccccn2)nc2ccc(Br)cc12 | -70.4% (active)
45 | Cc1n[nH]c(=O)n1-c1ccc(Oc2ccccc2)cc1 | -105% (active)
46 | COC(=O)C[C@H]1C[C@@H]2c3cc(N(C)C)ccc3O[C@@H]2[C@H](CO)O1 | -1.3%

Row | SMILES | activity change
47 | O=C(NCCCN1CCOCC1)c1cc(-c2ccccc2F)no1 | 1.6%
48 | COc1ccc2ccn(C)c2c1 | 1.51%
49 | COc1ccc(NC(=O)CSc2nnnn2-c2cccc(OC)c2)cc1 | 1.8%
50 | COc1cccc(CC2(CO)CCN(Cc3cnc(-c4cccc(C)c4)nc3)CC2)c1 | -1.28%
51 | COc1cccc(NC(=O)CSc2nnc(C3CCCCC3)n2N)c1 | -45.1% (active)
52 | Cc1ccc(C2C(C#N)C(C#N)N3CCCN23)cc1 (centres undefined) | 0.118%
53 | CCCN(C(=O)COC(=O)CNS(=O)(=O)c1ccc(NC(C)=O)cc1)C1CCS(=O)(=O)C1 (centres undefined) | -0.677%
54 | COc1ccc(NC(=O)CC(NC(C)c2ccccc2)C(=O)O)cc1 (centres undefined) | -0.408%
55 | COc1ccc(C(CC(=O)Nc2ccc(C)cc2)NC(=O)C(F)(F)F)cc1 (centres undefined) | 0.31%
56 | Cc1cc(C(=O)NNC(=S)NC(C)c2ccccc2)cs1 (centres undefined) | -0.958%
57 | CCOc1cccc(NC(=O)Cn2nc(-c3ccc4c(c3)OCCO4)ccc2=O)c1 | 2.22%
58 | CCN1CCN(C(C(=O)NC2CCCC2)c2cc3c(cc2[N+](=O)[O-])OCO3)CC1 (centres undefined) | -0.623%
59 | O=C(CC(n1cncn1)C(Cl)(Cl)Cl)c1ccc([N+](=O)[O-])cc1 (centres undefined) | -37.2% (active)
60 | O=C(NCc1cccnc1)c1cnc2ccccc2n1 | -37.4% (active)
61 | COc1ccc(Nc2cc(Sc3ccc(OC)cc3)ncn2)cc1 | -0.999%
62 | CCOCCCN1C(=O)C2C(C(=O)Nc3ccc(OCC)cc3)C3C=CC2(O3)C1C(=O)NC1CCCCC1 (centres undefined) | -2.83%
63 | CCOC1CS(=O)(=O)CC1OCC (centres undefined) | 0.485%
64 | CCCSc1nsc(N)n1 | -1.36%
65 | C/C(CC(=O)Nc1cccc(C(F)(F)F)c1)=N\NC(=O)C(=O)NCC(C)C | -0.0398%
66 | O=C(Nc1ccccc1-c1nnn(CC(=O)N2CCCc3ccccc32)n1)c1cccc(Cl)c1 | -0.628%
67 | COc1ccc(CN2CCCC(CNC(=O)c3ccc(F)cc3)C2)cc1OC (centres undefined) | -2.54%
68 | CCc1nc2sc3c(Cl)ncnc3c2c2c1CCCC2 | -2.15%
69 | CCOC(=O)CSc1ccccn1 | -41% (active)

Row | SMILES | activity change
70 | Nn1c(SCC(=O)Nc2ccc3c(c2)CCC3)nnc1C1CC1 | -0.2%
71 | CCc1ccc(CN(C)C(C)C(=O)Nc2ccc(S(=O)(=O)N3CCCC3)cc2)cc1 (centres undefined) | -0.65%
72 | O=C(Cn1c[n+](CC(=O)c2ccc([N+](=O)[O-])cc2)cn1)c1ccc([N+](=O)[O-])cc1 | 1.85% and -0.852%
73 | Cc1c(CC(=O)NCC(=O)NCC(=O)O)c(=O)oc2cc3oc4c(c3cc12)CCCC4 | -2.16%
74 | COc1ccc(NC(=O)C2CCC(CNS(=O)(=O)c3csc(C(N)=O)c3)CC2)cc1OC (centres undefined) | -80.6% (active)
75 | Cc1ccccc1NC(=O)C(C)c1ccc(-c2ccccc2)c(F)c1 (centres undefined) | -2.15%
76 | Cc1ccc(S(=O)(=O)/N=C(/NC(=S)Nc2c(C)n(C)n(-c3ccccc3)c2=O)c2ccccc2)cc1 | -1.68%
77 | COc1ccc2c(C)cc3nnnn3c2c1 | -38.8% (active)
78 | Cn1nc([N+](=O)[O-])nc1Sc1ccc(C(C)(C)C)cc1 | -4.31%
79 | Cc1ccc2c(c1)c1ncnc(N3CCc4ccccc4C3)c1n2C | 1.95%
80 | Cc1c(C(=O)Nc2cccc(S(=O)(=O)N3CCOCC3)c2)oc2ccccc12 | -1.92%
81 | O=C(Nc1ccc(Br)cc1)c1cc(S(=O)(=O)Nc2ccccn2)ccc1Cl | -1.07%
82 | CN1CCN(c2ccncc2S(=O)(=O)N2CCCC2)CC1 | -0.238%
83 | CCOC(=O)c1ccccc1NC(=O)c1c(N)n(C)c(=O)[nH]c1=O | 2.1%
84 | O=C(Nc1cccnc1Oc1ncnc2cc(Cl)ccc12)c1ccc(F)cc1 | 1.03%
85 | CCN1C(=NCc2ccc(OC)cc2)N[C@@H](CCc2ccccc2)[C@H](C(=O)NCc2ccc(OC)cc2)[C@H]1C | -0.204%
86 | CC(C)(C)OC(=O)CNC(=O)c1[nH]cnc1C(=O)N[C@@H](CCCCN)C(=O)OC(C)(C)C | 0.783%
87 | CCO[C@H]1OC(C(=O)N2CCN(Cc3ccccc3)CC2)=C[C@@H](c2cn(C(C)=O)c3ccccc23)[C@@H]1CCCO | 0.631%
88 | CCOC(=O)N/N=C1\CC(C)S(=O)(=O)c2ccc(Cl)cc21 (centres undefined) | -3.43%
89 | NC1=NC(c2ccc([N+](=O)[O-])cc2)N(c2ccc(F)cc2)C(N)=N1 (centres undefined) | 1.53%
